Giardia killer: Giardia lamblia killing; Giardia lamblia trophozoite viability; activity change, % at 7.66 µM, hits read low; AID 540267; 0.15% of 340,000 active; in the data active = activity change below about -80%; inconclusive = between about -30% and that limit;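 also: parasites exposed to compound for two days anaerobically before the ATP read; % is scaled to controls: 0 for no effect and ±100 for the full control effect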
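Each well holds 100 Giardia trophozoites and compound. After two days (48 hrs) at 37 deg C in anaerobic conditions, ATP is quantified by luminescence.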
HT1080-NT tox: kills 2HG-producing HT-1080-NT fibrosarcoma cells | AID 686970 | Potency, µM (top dose mostly 46.1 µM), inactives show at the top dose activity, negative = less viability, hits mostly cytotoxic | 1.6% of 360,000 active | HT-1080-NT fibrosarcoma viability, CellTiter-Glo ATP luminescence, 48 h;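 also: NT is the 2HG producing partner of a matched IDH1 knockdown line; potency is read from the fitted curve at half-maximal effect; 0% = DMSO-treated cells and -100% = media-only wells without cells; nearly all actives have a fitted effect of over 55% in size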
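Toxicity toward the 2HG-producing NT line was scored as %Activity, normalised to DMSO and no-cell wells, from CellTiter-Glo luminescence after 48 hours' treatment.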
TGFb inhibitor: inhibitors of TGF-b signaling. 1.2% of 410,000 active. HepG2 CAGA-GFP TGF-b/SMAD3 reporter, GFP fluorescence, 18 h; TGF-beta stimulated, 500 pg/mL final. Potency, µM (titrated, usually from 46.1 µM), without a hit: at the highest dose activity, negative = inhibition, actives largely listed as inhibitors; also: potency is read from the fitted curve at half-maximal effect; % is scaled to controls: 0 for no effect and ±100 for the full control effect; nearly all actives have a fitted effect of over 65% in size
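Cell-based qHTS in HEPG2 carrying a CAGA-GFP Smad reporter; compounds added before 500 pg/mL final TGF-beta, 18 h incubation at 37 degrees C, GFP fluorescence quantified per cell by imaging cytometry.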
HepG2 viability: counter-screen for TGF-b inhibitors: cytotoxicity in HepG2 cells. HepG2 CAGA-GFP viability, ATP luminescence, 18 h. Potency, µM (top dose mostly 46.1 µM), without a hit: at the top dose activity change, negative = cytotoxicity, usual class: cytotoxic. 0.76% of 410,000 active; also: potency is read from the fitted curve at half-maximal effect
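HepG2 CAGA-GFP cells (1000/well, DMEM with 1% FBS) received compound, then TGF-beta at 500 pg/mL final, and were incubated 18 hours at 37 degrees C. Viability was read by CellTiter-Glo luminescence. Media-only wells were set as complete cell-killing and DMSO as no toxicity.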
HT1080 IDH1KD tx: toxicity to HT-1080 IDH1 knockdown cells (counter line) | AID 686971 | HT-1080 IDH1 knockdown viability, ATP luminescence, 48 h | Potency, µM (series often up to 46.1 µM), for the others: top-dose activity, negative = toxicity, actives largely listed as cytotoxic | 2% of 360,000 active;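 also: potency is read from the fitted curve at half-maximal effect; 0% = DMSO wells and -100% = cell-free medium wells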
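CellTiter-Glo luminescence after 48 h compound exposure at 37 degrees C of IDH1-knockdown HT-1080 cells in 5% FBS RPMI. %Activity scaled between DMSO wells and cell-free media wells, with curves fitted and assigned curve classes.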
IL1B secr inh: blocks inflammasome-driven IL-1 beta release. THP-1 LPS/ATP IL-1B secretion, AlphaLISA, 16 h; hits give low values. activity change, % at 57.5 µM. 4.7% of 360,000 active. AID 743279; in the data active = activity change below about -50%; inconclusive = mostly about -30% to -49%; also: % is scaled to controls: 0 for no effect and ±100 for the full control effect
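THP-1 cells pretreated 1 hr with compounds (up to 57.5 uM final), then stimulated with LPS (250 ng/mL final) plus ATP (1.25 mM final); secreted IL-1B measured by AlphaLISA after 16 hr, decreased signal indicating inhibition.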
* marks the source's active call; other numbers are inactive results; ? = inconclusive; · = no result shown. The list is not random: actives were taken first. Their share in the collection is about 6.5%. Unless noted, calls follow the shape of the dose curve; as a rule, active = well fitted curve in the direction sought with a large enough effect; inconclusive = small, poorly fitted or top-dose-only effect, or another doubt; inactive = no such curve, though single readings can be large; an effect the other way counts as inactive or inconclusive.

SMILES	Giardia killer	HT1080-NT tox	TGFb inhibitor	HepG2 viability	HT1080 IDH1KD tx	IL1B secr inh
O=C(Nc1cccc(Cl)c1N1CCOCC1)c1ccc([N+](=O)[O-])o1	-86*	11%	4%	-1%	8%	-15
Cc1c(CCC(=O)N2CCC(C(=O)NCCCCCC(=O)O)CC2)c(=O)oc2cc3oc4c(c3cc12)CCCC4	41	11%	4%	0%	7%	-19
CCN(CC)CCOc1ccccc1OC	-25	-4%	-3%	0%	1%	-1
BrC(=C\c1ccccc1)/C=N/Nc1ccc2nncn2n1	-7	-8%	5%	-19%	?	-86*
COc1cccc(-c2noc(-c3ccc(Cl)nc3)n2)c1	10	4%	13%	-17%	-3%	-75*
O=C(CC(c1ccccc1)c1ccccc1)Nc1ccc(Cl)cn1	4	?	8%	4%	15µM*	6
CCc1ccc(Nc2n[n+](-c3ccccc3)c(-c3c(Cl)cccc3Cl)s2)cc1	19	21µM*	7.1µM*	-108%	?	-92*
COc1ccc(N(Cc2cccs2)C(=O)COc2cc(C)c(Cl)c(C)c2)cc1	·	·	16µM*	-28%	·	·
CCOC(=O)C1=C(N)Oc2cc(C)n(C)c(=O)c2C1c1ccncc1 (stereo not given)	2	-1%	-10%	-14%	-4%	-9
Cc1cc(-n2c(C)cc(C(=O)CCl)c2C)no1	29	5.8µM*	8.9µM*	11µM*	7.3µM*	-102*
CN1C(=O)/C(=C\C(=O)c2cccs2)c2ccccc21	-14	10µM*	?	-19%	?	-103*
O=C(/C=C\c1ccccc1OC(=O)c1ccccc1F)c1cc2ccccc2o1	-26	16µM*	14µM*	-44%	?	-104*
OCC1(Cc2ccccc2)CCN(Cc2cccc(F)c2F)CC1	-27	5%	-24%	-16%	-1%	-12
COCCCN=C(c1ccco1)n1c(=S)nc(-c2ccco2)n(CCCOC)c1=S	6	5.6µM*	0%	-6%	7.9µM*	7
O=C(CCS(=O)(=O)Cc1ccccc1)NCC1CCCO1 (stereo not given)	17	5%	19%	2%	14%	12
O=C(NC(=S)NNC(=O)c1cnccn1)c1ccc(Cl)cc1	-17	-18%	31%	6%	?	20
OC(CNCCNc1ncccc1C(F)(F)F)COc1ccc(F)cc1 (stereo not given)	5	-26%	1%	-18%	?	-82*
Cc1cc(C)cc(OCC(=O)N2CCc3ccccc3C2)c1	10	13%	9%	13%	6%	9
O=C(Nc1ccc(Nc2ccccc2)cc1)c1ccco1	14	-3%	8%	-31%	?	-100*
COc1cc(OC)cc(-n2nnnc2SCC(=O)N2CCCC2)c1	11	10%	-8%	6%	8%	6
Cc1cccc(N2C(=O)CC(Sc3nc(C)c4c(n3)CCCC4)C2=O)c1 (stereo not given)	40	7.1µM*	1%	1%	10µM*	5
CCOC(=O)C1=C(C)N=C2SC(C)C(=O)N2C1c1ccc(C(=O)OC)cc1 (stereo not given)	6	0%	-3%	-8%	1%	23
COCCCNC(NC(=O)c1ccc(Cl)cc1)C(Cl)(Cl)Cl (stereo not given)	-10	-29%	1%	-34%	-29%	36

Bioassay records as filed in PubChem BioAssay.
